Bioassay records (PubChem BioAssay)
HttQ103 aggreg: reduces HttQ103-GFP aggregates in PC12 cells | Potency, µM (doses to about 46.1 µM), inactives show at the top dose activity change, negative = inhibition, most hits filed as inhibitors | 220,000 compounds, 1.1% hits | PC12 HttQ103-GFP aggregates, Acumen cytometry, 40 h; further: potency means the concentration at half of the fitted maximal effect; on the % scale 0 is the no-effect control and ±100 the full control effect; nearly all actives have a fitted effect of over 60% in size
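Read-out: GFP aggregate count by laser scanning cytometer (488 nm excitation, 500-530 nm emission, 1–25 µm objects >6 SD above background). Cells: PC12, inducible HTTex1-Q103-GFP, 100 nM tebufenozide; compounds titrated.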
ALDH1A1 block: blocks purified human ALDH1A1 activity; 220,000 compounds, 7.3% hits; P00352; Purified ALDH1A1, NADH fluorescence, propionaldehyde substrate; Potency, µM (series often up to 75.3 µM), inactives show top-dose activity, negative = inhibition, most hits filed as inhibitors; active means well fitted inhibition curve with a large enough effect, not every such curve was filed as active; inconclusive means small, poorly fitted or top-dose-only effect, or another doubt; inactive means no such curve, though single readings can be large or run the other way;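 further: potency means the concentration at half of the fitted maximal effect; plate controls were no enzyme wells and a reference inhibitor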
HTT cytoprotect: cytoprotection in Huntington HTT-Q103 PC12 cell model; PC12 HTT-Q103 induced, cytoprotection, ATP luminescence, 40 h; Potency, µM (doses to about 56.4 µM), without a hit: cytoprotection (ATP increase), actives largely listed as activators; 230,000 compounds, 0.14% hits; AID 1471; further: potency means the concentration at half of the fitted maximal effect; % of control where 0% means no effect; nearly all actives have a fitted effect of over 45% in size
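PC12 cells stably carrying ecdysone-inducible Htt exon 1 (Q103)–GFP were induced with 100 nM tebufenozide (final) alongside library compounds in a dose series. Cytoprotection was scored as retained ATP by ATPlite luminescence.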
HPGD block: inhibitors of human 15-hydroxyprostaglandin dehydrogenase (HPGD) | 150,000 compounds, 4.3% hits | P15428 | purified HPGD, NADH fluorescence kinetic, PGE2 substrate | Potency, µM, for the others: at the top dose activity change, negative = inhibition, most hits filed as inhibitors; active means well fitted inhibition curve with a large enough effect, not every such curve was filed as active; inconclusive means small, poorly fitted or top-dose-only effect, or another doubt; inactive means no such curve, though single readings can be large or run the other way; further: potency means the concentration at half of the fitted maximal effect; on the % scale 0 is the no-effect control and ±100 the full control effect
Target sequence (P15428 whole entry, looked up): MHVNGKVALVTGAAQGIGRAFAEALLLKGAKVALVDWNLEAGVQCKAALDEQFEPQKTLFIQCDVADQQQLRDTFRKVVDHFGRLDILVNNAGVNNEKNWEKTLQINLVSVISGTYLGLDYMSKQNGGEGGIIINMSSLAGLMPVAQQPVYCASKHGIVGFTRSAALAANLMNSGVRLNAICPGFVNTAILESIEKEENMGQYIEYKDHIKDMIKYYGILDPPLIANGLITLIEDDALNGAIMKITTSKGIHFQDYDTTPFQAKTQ
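20 nM HPGD preincubated 15 min at room temperature with compound in 50 mM Tris-HCl pH 8, 0.01% Tween 20. Started with 1 mM NAD+ and 30 uM prostaglandin E2; NADH fluorescence (360/450 nm) read 5 times over 30-s intervals, last minus first.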
IMPase Li cell: cell-permeable IMPase inhibitors with lithium potentiation. CHO-M1 cells, IP1 TR-FRET (IP-One), carbachol + lithium. Potency, µM (titrated, usually from 59.4 µM), for the others: at the top dose activity, negative = IMPase inhibition, most hits filed as inhibitors. 210,000 compounds, 0.35% hits. AID 1457;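 further: IP1 builds up when IMPase is blocked and the TR-FRET signal falls; potency means the concentration at half of the fitted maximal effect; plate controls were basal vehicle for no effect and high inhibitor control for full effect; nearly all actives have a fitted effect of over 50% in size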
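Test compounds were applied to CHO-M1 cells previously cultured for 16–30 h at 2000 per well. A small lithium amount accompanied them; after 30 min at 37C, IP1 was quantified by TR-FRET.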
IMPase inh: cell-permeable inhibitors of inositol monophosphatase (IMPase) | P97697 | AID 901 | inhibition (IP1 accumulation), % at 46.1 µM | CHO-M1 cells, IP1 accumulation, HTRF TR-FRET ratio | 120,000 tested, under 10 active; active means well fitted curve in the direction sought with a large enough effect in the signal ratio, not every such curve was filed as active; inconclusive means small, poorly fitted or top-dose-only effect, or a change in a side signal; inactive means no such curve, though single readings can be large or run the other way; the % refers to the signal ratio;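 further: cells stimulated with carbachol in lithium chloride buffer; plate controls were DMSO basal wells for no effect and reference inhibitor wells for full effect; higher means more IMPase inhibition seen as more IP1 and lower FRET ratio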
Target sequence (P97697 whole entry, looked up): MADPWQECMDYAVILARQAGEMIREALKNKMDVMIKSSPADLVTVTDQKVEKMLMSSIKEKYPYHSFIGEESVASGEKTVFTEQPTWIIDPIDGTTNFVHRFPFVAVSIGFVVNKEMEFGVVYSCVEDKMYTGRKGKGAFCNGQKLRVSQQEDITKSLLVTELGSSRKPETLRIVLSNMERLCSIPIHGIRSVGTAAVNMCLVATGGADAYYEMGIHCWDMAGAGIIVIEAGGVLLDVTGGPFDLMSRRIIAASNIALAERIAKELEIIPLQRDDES
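Measured: the HTRF emission ratio (665/620 nm) plus the 620 nm donor channel, each fitted to the Hill equation to give AC50. Cells were CHO-M1 given compounds up to 46 uM and a 30 min carbachol stimulation at 37C.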
Numbers without * were called inactive; ? = inconclusive; nt = no result shown; [ ] = remark or other dose. Only some compounds are listed: those with a hit (about 9.4% of all), similar ones and a draw of the others. Unless noted, the call rests on the fitted dose curve; in most records, active means well fitted curve in the direction sought with a large enough effect; inconclusive means small, poorly fitted or top-dose-only effect, or another doubt; inactive means no such curve, though single readings can be large; an effect the other way counts as inactive or inconclusive.

SMILES	HttQ103 aggreg	ALDH1A1 block	HTT cytoprotect	HPGD block	IMPase Li cell	IMPase inh
O=c1oc2ccccc2c(N2CCCCC2)c1CN1CCCCC1	?	14.1µM*	8.2%[10 µM]	-20.3%	10.6%	7.1
O=C(NN=C1C2CC3CC(C2)CC1C3)c1cccs1	-6.7%	20µM*	1.0%	-7.8%	4.0%[38.3 µM]	0.7
O=C(O)C1CC(=O)n2c(nc3ccccc32)S1 (centres undefined)	9.4%	25.1µM*	16.7%	-17.2%	3.6%[38.3 µM]	-6.5
O=c1oc2ccccc2c(NCc2ccc(Cl)cc2)c1[N+](=O)[O-]	7.2%[9.22 µM]	nt	9.9%[10 µM]	nt	nt	nt
COCCn1c(=S)[nH]c2cc(C(=O)NC(C)C)ccc2c1=O	-6.1%	0.178µM*	-44.7%	-11.7%	?	2.2
Cc1cc2ccc(OC(=O)c3ccc(N=C(N)N)cc3)cc2oc1=O	nt	?	7.6%[10 µM]	?	7.9%	nt
COc1ccc(S(=O)(=O)NCCSC(C)(C)C)cc1Cl	-32.4%	?	8.9%	-2.4%	4.3%[38.3 µM]	6.8
Cc1onc(C(=O)N2CCOCC2)c1[N+](=O)[O-]	18.0%	25.1µM*	?	nt	0.6%	nt
C=C1C(=O)O[C@@H]2[C@@H]1CC/C(C)=C\CC[C@@]1(C)O[C@H]21	14.1µM*	10µM*	?	-1.3%	-5.2%	4.9[20.6 µM]
O=[N+]([O-])c1ccc(Sc2cccc[n+]2[O-])c2nonc12	1.12µM*	2.24µM*	-97.5%[10 µM]	nt	nt	nt
N#C/C(=C\c1ccccc1)C(=O)N(c1ccccn1)C1CCCCC1	-1.7%	-18.9%	nt	-1.5%	-6.0%	nt
Cc1ccc(CSCC(=O)NCc2ccco2)cc1	-4.5%	?	-2.0%	nt	5.8%	nt
Cc1ccc(CC(=O)Nc2cccc([N+](=O)[O-])c2)cc1	-11.1%[9.22 µM]	-5.4%	-16.7%	nt	6.2%	nt
CCC(=O)c1ccc(OCc2ccc(C(=O)OC)o2)c(OC)c1	16.0%[9.22 µM]	?	-0.8%	22.4µM*	16.9%[38.3 µM]	0.8
COc1ccc(S(=O)(=O)N2CCOCC2)cc1NC(=O)CSc1nnc2c(n1)[nH]c1ccccc12	-26.5%[9.22 µM]	nt	-5.0%[10 µM]	nt	nt	nt
N#CCCn1c(=O)c(-c2ccc(F)cc2)nc2cnc(OCc3ccccc3)nc21	nt	?	?	nt	-15.1%	nt
CC(C)CCn1cnc2c(sc3nc4c(cc32)CSC(C)(C)C4)c1=O	22.0%	1.78µM*	-1.9%[10 µM]	-10.3%	1.8%	-7.8
O=C1C(Nc2ccc(O)cc2)=C/C(=N/S(=O)(=O)c2cccs2)c2ccccc21	2.51µM*	?	-56.9%[10 µM]	nt	49.6%	nt
COCCn1c(=O)cnc2cnc(Oc3ccc(OC)cc3)nc21	nt	?	-37.7%	nt	-7.7%	nt
CC1CCC(C(C)C)C(OC(=O)C[n+]2cc(-c3ccc(Cl)cc3)n3c2CCCCC3)C1 (centres undefined)	12.6µM*	8.6%	3.3%[10 µM]	nt	43.2%	nt
O=C(CN1CCN(Cc2ccccc2)CC1)N/N=C/c1cccnc1	-10.1%[9.22 µM]	-8.7%	12.7%[10 µM]	nt	nt	nt
COc1ccccc1C1C(C(=O)c2cc3ccccc3o2)=C(O)C(=O)N1CCN(C)C (centres undefined)	?	20µM*	-1.7%[0.074 µM]	-12.7%	8.91µM*	-27.2
CCC(CC)C1C(C#N)=C(N)SC(N)=C1C#N	12.6%	?	0.1%[10 µM]	-22.0%	2.3%	-1.1
COC[C@@H](O)[C@@H](OC)[C@H](OC)[C@H](Cc1c(OC)cc(OC)cc1OC)OC	nt	-3.2%	20.6%	-6.5%	9.1%	nt
CCOC(=O)c1sc(=S)n(-c2ccccc2)c1C	14.2%[9.22 µM]	nt	3.9%[10 µM]	nt	nt	nt
SMILES	HttQ103 aggreg	ALDH1A1 block	HTT cytoprotect	HPGD block	IMPase Li cell	IMPase inh
COCCn1c(=O)c(-c2cccs2)nc2cnc(N3CCNCC3)nc21	nt	?	-30.5%	nt	2.8%	nt
CC1(C)OC(=O)N(Cc2ccco2)C1(C)O (centres undefined)	6.1%	17.8µM*	9.9%	-16.7%	-13.3%[38.3 µM]	1.1
COc1ccc(-c2nn(-c3ccccc3)cc2/C=N/NC(=O)c2ccc(Br)o2)cc1	3.55µM*	?	-40.1%	?	18.1%[38.3 µM]	14.1
N[C@@]1(C(=O)O)CCC[C@@H]1C(=O)O	nt	4.9%[13.5 µM]	-15.6%[10 µM]	1.6%	2.5%	nt
COc1ccc(S(=O)(=O)NCCSCc2ccco2)cc1Cl	-1.0%	20µM*	9.0%[10 µM]	0.0%	7.7%[38.3 µM]	1.2
NCCOC[C@H](N)C(=O)O	nt	12.3%[13.5 µM]	-1.8%[10 µM]	0.8%	-9.7%	nt
S=c1[nH]cc(-c2ccccc2)n1-c1cccc(Cl)c1	24.6%	?	nt	?	2.9%	nt
Cc1nn(CCC(=O)NNC(=S)Nc2ccc([N+](=O)[O-])cc2)c(C)c1[N+](=O)[O-]	25.4%	4.47µM*	nt	nt	1.5%	nt
COc1ccc(C(=O)N(O)c2ccccc2)cc1	nt	-7.0%	-30.8%	?	-0.8%	nt
NC(=O)Nc1ccc(Cl)cc1	-8.4%[9.22 µM]	nt	9.6%[10 µM]	nt	nt	nt
COc1cccc(CC(NC(C)=O)C(=O)NC2CCN(c3nnnn3-c3ccccc3)CC2)c1 (centres undefined)	4.1%	14.1µM*	-2.2%	-5.8%	1.2%[38.3 µM]	-16.9
NC(=O)c1ccc(-c2ccccc2F)cc1	15.7%[9.22 µM]	nt	6.1%[10 µM]	nt	nt	nt
Cc1ccc(NC(=O)CSc2ccc(-c3ccco3)nn2)cc1	-15.3%	3.16µM*	-30.4%	nt	1.2%	nt
CCOCCCn1c(=S)[nH]c2cc(C(=O)NCCOC)ccc2c1=O	-10.5%	?	-7.4%	-24.9%	-0.2%[38.3 µM]	1.9
COc1ccccc1-c1ccc2ncnc(NC3CC3)c2c1	nt	-3.7%	-78.7%	nt	6.6%	nt
O=C(Nc1ccc(S(=O)(=O)N2CCCC2)cc1)c1ccc2c(=O)n3c(nc2c1)CCCCC3	-22.8%	?	12.9%[10 µM]	-11.7%	4.1%	nt
COc1ccc(CCNC(=O)c2ccc(-c3cccc([N+](=O)[O-])c3)o2)cc1OC	17.1%[9.22 µM]	12.6µM*	-39.0%	nt	13.6%	nt
O=c1c2oc3ccccc3c2[nH]c(=S)n1-c1ccccc1	-4.4%	7.94µM*	-1.5%[10 µM]	-14.8%	8.91µM*	?
CN(C)c1ccc(-c2nc(Nc3ccncc3)c3ccccc3n2)cc1	nt	-5.0%	-97.0%	?	6.7%	nt
